# From PubChem BioAssay (Tox21)
# Where “and” joins values, the source holds several entries; their conditions need not be identical. Equal entries are not always repeated. Records with an inconclusive call do not appear. A call without a number means that no potency is given here. Some compounds were tested as several samples or in several runs, with calls that do not always agree. Calls of active or inactive are those of the source. Unless noted, the call rests on the fitted dose curve; in most records, active means well fitted curve in the direction sought with a large enough effect in the repeat runs; inconclusive means weak or mixed curves; inactive means no such curve, though single readings can be large; an effect the other way counts as inactive or inconclusive.
# Key:
# [1] = qHTS assay for small molecule agonists of the p53 signaling pathway (AID 651631; calls by dose curve; further: nearly all actives have a fitted effect of over 15% in size; further: potency means the concentration at half of the fitted maximal effect)
# Procedure, shortened: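 Fluorescence intensity from cleaved LiveBLAzer B/G substrate (2 h, room temperature) served as the signal. Beforehand, HCT-116 reporter cells bearing p53 response elements were treated 16 h at 37 °C with DMSO-dissolved compounds.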
# [2] = qHTS assay for small molecule agonists of the p53 signaling pathway - cell viability (AID 651633; calls by dose curve; further: nearly all actives have a fitted effect of over 30% in size; further: potency means the concentration at half of the fitted maximal effect)
# Procedure, shortened: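 Viability counter-read: CellTiter-Glo luminescence (30 min, room temperature) in the same p53RE-bla plates. These plates had been exposed to compounds for 16 h at 37 C.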
# [3] = qHTS assay for small molecules that induce genotoxicity in human embryonic kidney cells expressing luciferase-tagged ATAD5 - cell viability (AID 651634; calls by dose curve; further: nearly all actives have a fitted effect of over 25% in size)
# Procedure, shortened: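 Cytotoxicity counter-readout: after 15.5 hr compound treatment at 37C, live-cell protease activity in ATAD5-luciferase HEK293T cells measured by CellTiter-Fluor fluorescence, 30 min development at 37C.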
# [4] = qHTS assay for small molecule disruptors of the mitochondrial membrane potential - cell viability (AID 720634; calls by dose curve; further: nearly all actives have a fitted effect of over 20% in size; further: potency means the concentration at half of the fitted maximal effect)
# Procedure, shortened: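 Cytotoxicity was quantified from ATP content by CellTiter-Glo luminescence in the same wells as the MMP dye read-out. HepG2 (2,000 cells/well) were plated overnight and exposed to compounds for 1 hr at 37 C.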
# [5] = qHTS assay to test for compound auto fluorescence at 590 nm (red) in HepG2 cells (AID 720674)
# Procedure, shortened: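 Red autofluorescence (Ex/Em 540/590 nm, Rose Bengal sodium equivalents) was measured in HepG2 cells, 2,000 per well in MEM plus 10% FBS, plated overnight at 37 C. Readings were taken 1 hr after adding 23 nL compound or DMSO, at 37 C and 5% CO2.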
# [6] = qHTS assay to test for compound auto fluorescence at 535 nm (green) in HepG2 cells (AID 720675)
# [7] = qHTS assay to test for compound auto fluorescence at 460 nm (blue) in HEK293 cell free culture (AID 720681)
# Procedure, shortened: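 Blue fluorescence (Ex 405/Em 460 nm, triamterene-equivalent) was read immediately after pin transfer of compound or DMSO into medium (DMEM, 10% FBS) without cells.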
# [8] = qHTS assay to test for compound auto fluorescence at 535 nm (green) in HEK293 cell free culture (AID 720682)
# Procedure, shortened: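 Intrinsic compound fluorescence is measured in culture medium containing 10% FBS, with excitation at 485 nm and detection at 535 nm, referenced to fluorescein.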
# [9] = qHTS assay to test for compound auto fluorescence at 590 nm (red) in HEK293 cell free culture (AID 720683)
# Procedure, shortened: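 Red-channel autofluorescence of compounds in culture medium (DMEM, 10% FBS), no cells, measured at 540/590 nm. Rose Bengal sodium is the reference fluorophore for equivalence.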
# [10] = qHTS assay to test for compound auto fluorescence at 590 nm (red) in HepG2 cell free culture (AID 720684)
# Procedure, shortened: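 Cell-free; medium MEM + 10% FBS; compound or DMSO added by pintool; read Ex 540/Em 590 nm; Rose Bengal sodium as red reference fluorophore.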
# [11] = qHTS assay to test for compound auto fluorescence at 460 nm (blue) in HepG2 cell free culture (AID 720685)
# Procedure, shortened: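 Cell-free plates of MEM plus 10% FBS received 23 nL compound or DMSO vehicle; blue-channel (405/460 nm) intensity scored against triamterene as reference fluorophore.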
# [12] = qHTS assay to test for compound auto fluorescence at 535 nm (green) in HepG2 cell free culture (AID 720686)
# [13] = qHTS assay to test for compound auto fluorescence at 460 nm (blue) in HepG2 cells (AID 720687)
# Procedure, shortened: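 Blue-channel autofluorescence (Ex/Em 405/460 nm, triamterene-equivalent) was measured after 1 hr compound exposure at 37 C, 5% CO2. Cells were HepG2, plated overnight at 37 C in MEM plus 10% FBS.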
# [14] = qHTS assay for small molecules that induce genotoxicity in human embryonic kidney cells expressing luciferase-tagged ATAD5 (AID 651632); further: nearly all actives have a fitted effect of over 15% in size; further: potency means the concentration at half of the fitted maximal effect
# Procedure, shortened: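 A rise in luciferase signal from ATAD5-tagged HEK293T cells marks genetic stress. Cells were exposed to compounds for 16 hr at 37C, 5% CO2, then luciferase was quantified after a 30 min room-temperature incubation with Amplite.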
# [15] = qHTS assay for small molecule disruptors of the mitochondrial membrane potential (AID 720635); further: potency means the concentration at half of the fitted maximal effect
# Procedure, shortened: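 Mitochondrial membrane potential tracked with Mito-MPS dye, red aggregates (ex 540/em 590 nm) against green monomers (ex 490/em 535 nm). Compound treatment 1 hr at 37C, dye 30 min in HepG2.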
# [16] = qHTS assay to test for compound auto fluorescence at 590 nm (red) in HEK293 cells (AID 720679)
# Procedure, shortened: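 Intensity at 540nm excitation and 590nm emission is reported as Rose Bengal sodium-equivalent autofluorescence. Measurements followed overnight exposure (37C, 5% CO2) of HEK293 cells, 2,000 per well, to 23 nL compound.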
# [17] = target: Glucocorticoid receptor (Homo sapiens) (UniProt P04150); assay: qHTS assay to identify small molecule agonists of the glucocorticoid receptor (GR) signaling pathway (AID 720691; active means well fitted activation curve with a large enough effect in the signal ratio in the repeat runs, not every such curve was filed as active; the % refers to the signal ratio)
# Procedure, shortened: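 Agonist-mode qHTS in HeLa cells stably expressing a glucocorticoid-response-element beta-lactamase reporter. Fluorescence intensity read with FRET substrate (2 h, room temperature) after 18 h compound treatment at 37 C.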
# [18] = qHTS assay to test for compound auto fluorescence at 460 nm (blue) in HEK293 cells (AID 720678)
# Procedure, shortened: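 HEK293, 2,000 cells/well, 10% dialyzed FBS; attach 4-5 hr 37C; pin compound or DMSO; o/n 37C/5% CO2; fluorescence 405/460 nm; triamterene-equivalent units.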
# [19] = target: Glucocorticoid receptor (Homo sapiens) (UniProt P04150); assay: qHTS assay to identify small molecule antagonists of the glucocorticoid receptor (GR) signaling pathway (AID 720692; active means well fitted inhibition curve with a large enough effect in the signal ratio in the repeat runs, not every such curve was filed as active; the % refers to the signal ratio; further: potency means the concentration at half of the fitted maximal effect)
# Procedure, shortened: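 Inhibition of dexamethasone-driven (5 nM final) beta-lactamase expression was measured in GRE-reporter HeLa cells over 18 h at 37C. Fluorescence was read after 2 h with the B/G FRET substrate at room temperature.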
# [20] = qHTS assay to test for compound auto fluorescence at 535 nm (green) in HEK293 cells (AID 720680)
# Chain of Glucocorticoid receptor (Homo sapiens) (P04150 whole entry, looked up): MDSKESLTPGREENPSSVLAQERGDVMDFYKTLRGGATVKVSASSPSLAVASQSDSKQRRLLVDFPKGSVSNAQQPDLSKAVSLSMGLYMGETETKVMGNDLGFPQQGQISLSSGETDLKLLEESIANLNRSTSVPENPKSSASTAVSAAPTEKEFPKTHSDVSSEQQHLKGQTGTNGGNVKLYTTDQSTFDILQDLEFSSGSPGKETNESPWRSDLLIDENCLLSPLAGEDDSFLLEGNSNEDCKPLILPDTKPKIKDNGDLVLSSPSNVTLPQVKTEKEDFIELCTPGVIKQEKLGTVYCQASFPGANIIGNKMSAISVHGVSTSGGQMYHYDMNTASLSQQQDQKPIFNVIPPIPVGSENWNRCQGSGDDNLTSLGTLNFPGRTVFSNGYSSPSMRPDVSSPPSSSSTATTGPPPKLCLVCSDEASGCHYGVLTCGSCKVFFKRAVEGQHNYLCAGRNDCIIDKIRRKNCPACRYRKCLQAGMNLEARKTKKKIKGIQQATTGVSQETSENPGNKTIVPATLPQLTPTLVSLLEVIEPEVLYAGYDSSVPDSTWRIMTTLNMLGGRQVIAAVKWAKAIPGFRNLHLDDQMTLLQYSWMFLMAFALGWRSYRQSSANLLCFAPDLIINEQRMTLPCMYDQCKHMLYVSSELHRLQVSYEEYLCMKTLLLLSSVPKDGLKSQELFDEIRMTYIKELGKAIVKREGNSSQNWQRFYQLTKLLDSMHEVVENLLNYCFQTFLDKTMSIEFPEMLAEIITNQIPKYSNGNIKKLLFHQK
SMILES,Potency [1],Potency [2],Potency [3],Potency [4],outcome [5],outcome [6],outcome [7],outcome [8],outcome [9],outcome [10],outcome [11],outcome [12],outcome [13],Potency [14],Potency [15],outcome [16],Potency [17],outcome [18],Potency [19],outcome [20]
ClC1C(Cl)C(Cl)C(Cl)C(Cl)C1Cl (stereo not drawn),inactive,inactive,inactive,inactive,inactive,inactive,inactive,inactive,inactive,inactive,inactive,inactive,inactive,,,,,,,
Oc1c(Cl)c(Cl)c(Cl)c(Cl)c1Cl,3.37 µM (active) and 3.43 µM (active),inactive,,inactive,inactive,inactive,inactive,inactive,inactive,inactive,inactive,inactive,,inactive,3.78 µM (active) and 1.53 µM (active),inactive,inactive,,,
O=C(O)C(F)(F)C(F)(F)C(F)(F)C(F)(F)C(F)(F)C(F)(F)C(F)(F)F,inactive,inactive,inactive,inactive,inactive,inactive,inactive,inactive,inactive,inactive,inactive,inactive,,inactive,,inactive,,inactive,,
CC(O)CCO (stereo not drawn),inactive,inactive,inactive,,inactive,inactive,inactive,inactive,inactive,inactive,inactive,inactive,inactive,inactive,,inactive,,,,
CC(C)c1ccc(CO)cc1,inactive,inactive,inactive,inactive,inactive,inactive,inactive,inactive,inactive,inactive,inactive,inactive,inactive,inactive,,inactive,,inactive,,
CCC(C)(C)c1ccc(O)cc1,inactive,inactive,inactive,55 µM (active) and inactive,,inactive,inactive,inactive,inactive,inactive,inactive,inactive,inactive,inactive,26.6 µM (active) and 17.4 µM (active) and 15.4 µM (active),,inactive,,inactive,
CC(C)N(C(=O)SCC(Cl)=C(Cl)Cl)C(C)C,inactive,inactive,inactive,,inactive,inactive,inactive,inactive,inactive,inactive,inactive,inactive,,inactive,13.5 µM (active),inactive,inactive,,inactive,inactive
c1ccc(P(c2ccccc2)c2ccccc2)cc1,inactive,inactive,inactive,inactive,inactive,inactive,inactive,inactive,inactive,inactive,inactive,inactive,inactive,inactive,,,inactive,inactive,inactive,inactive
CCCCCCOC(=O)c1ccccc1C(=O)OCCCCCC,inactive,inactive,inactive,inactive,,inactive,inactive,inactive,inactive,inactive,inactive,inactive,inactive,inactive,27.9 µM (active),,inactive,inactive,inactive,
CN(C)c1ccc(C(=O)c2ccc(N(C)C)cc2)cc1,605 nM (active) and 273 nM (active),inactive,inactive,,,inactive,,inactive,inactive,inactive,,inactive,,27 µM (active),53.9 µM (active),,inactive,,,inactive
CCC(=O)O[C@H]1CC[C@H]2[C@@H]3CCC4=CC(=O)CC[C@]4(C)[C@H]3CC[C@]12C,inactive,inactive and 61.1 µM (active),inactive,inactive,inactive,inactive,inactive,inactive,inactive,inactive,inactive,inactive,inactive,inactive,,inactive,inactive,inactive,5.12 µM (active) and 4.9 µM (active),
CNC(=O)N(C)c1nnc(C(C)(C)C)s1,inactive,inactive,inactive,inactive,inactive,inactive,inactive,inactive,inactive,inactive,inactive,inactive,inactive,inactive,,,,inactive,,inactive
O=[N+]([O-])c1cccc2ccccc12,inactive,inactive,inactive,inactive,,inactive,inactive,inactive,inactive,inactive,inactive,inactive,,inactive,,inactive,,inactive,,inactive
O=C(O)CC[N+](=O)[O-],inactive,inactive,inactive,inactive,,inactive,inactive,inactive,inactive,inactive,inactive,inactive,,,inactive,inactive,inactive,inactive,inactive,inactive
Cc1cccc(N)c1N,,inactive,inactive,inactive,inactive,inactive,inactive,inactive,inactive,inactive,inactive,inactive,inactive,inactive,21 µM (active) and 17.2 µM (active),inactive,inactive,,inactive,
NC(=S)Nc1ccccc1,,inactive,inactive,,inactive,inactive,inactive,inactive,inactive,inactive,inactive,inactive,inactive,inactive,,inactive,inactive,inactive,inactive,
Cc1ccc(N)c(N)c1,,inactive,inactive,inactive,inactive,inactive,inactive,inactive,inactive,inactive,inactive,inactive,inactive,68.8 µM (active) and 68.6 µM (active),,inactive,inactive,inactive,inactive,
CCCCN(CC)c1c([N+](=O)[O-])cc(C(F)(F)F)cc1[N+](=O)[O-],,inactive,inactive,inactive,inactive,inactive,inactive,inactive,inactive,inactive,inactive,inactive,inactive,inactive,6.86 µM (active),,inactive,inactive,inactive,inactive
C[C@]12CCC(=O)C[C@@H]1CC[C@@H]1[C@@H]2CC[C@]2(C)[C@@H](O)CC[C@@H]12,inactive,inactive,inactive,,inactive,inactive,inactive,inactive,inactive,inactive,inactive,inactive,,,,inactive,,inactive,,inactive
c1cc(OCC2CO2)ccc1Cc1ccc(OCC2CO2)cc1 (stereo not drawn),,54.7 µM (active),inactive,inactive,inactive,inactive,inactive,inactive,inactive,inactive,inactive,inactive,,inactive,,inactive,inactive,,,inactive
N#Cc1cc(Br)c(O)c(Br)c1,,inactive,inactive,11.7 µM (active),inactive,inactive,inactive,inactive,inactive,inactive,inactive,inactive,inactive,inactive,13.7 µM (active) and 4.17 µM (active),,inactive,,,inactive
CC(C)Oc1cc(-n2nc(C(C)(C)C)oc2=O)c(Cl)cc1Cl,,inactive,inactive,12 µM (active) and 54.5 µM (active),inactive,inactive,inactive,inactive,inactive,inactive,inactive,inactive,inactive,inactive,24 µM (active) and 43.3 µM (active),,inactive,,,
CCc1cccc(CC)c1N(COC)C(=O)CCl,,inactive,inactive,inactive,inactive,inactive,inactive,inactive,inactive,inactive,inactive,inactive,inactive,inactive,,,inactive,,,inactive
CCC(C)(c1ccc(O)cc1)c1ccc(O)cc1,,inactive,inactive,inactive,,inactive,inactive,inactive,inactive,inactive,inactive,inactive,inactive,inactive,7.69 µM (active) and 9.69 µM (active),,,inactive,,inactive
Oc1ccc(-c2ccccc2)cc1,,inactive,inactive,53.8 µM (active) and 48.6 µM (active),,inactive,inactive,inactive,inactive,inactive,inactive,inactive,,inactive,24 µM (active) and 13.7 µM (active),inactive,inactive,,,inactive
O=C(CCl)c1ccccc1,,inactive,inactive,inactive,,inactive,inactive,inactive,inactive,inactive,inactive,inactive,inactive,68.6 µM (active),inactive,inactive,inactive,,inactive and 54.9 µM (active),
